# Bioassay records as filed in PubChem.
# HEK293 tox: kills HEK 293 cells | HEK 293 viability, ATP luminescence (CellTiter-Glo), 48-72 h | Potency, µM (titrated, usually from 115 µM), for the others: at the highest dose activity change, negative = cytotoxicity, actives largely listed as inhibitors | 94,000 compounds, 6.6% hits | AID 1345083; also: % is scaled to controls: 0 for no effect and ±100 for the full control effect; nearly all actives have a fitted effect of over 60% in size
#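 250 HEK 293 cells/well; compound by pintool; incubated 48 or 72 hr at 37 degree Celsius; CellTiter-Glo added, 10 min RT, luminescence imaged.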
# NPR1 antag: blocks ANP-stimulated signaling of human Npr1 receptor; P16066; HEK293 hNpr1 GloSensor cGMP, ANP-stimulated luminescence; Potency, µM (titrated, usually from 46.3 µM), without a hit: at the highest dose activity change, negative = inhibition, actives largely listed as inhibitors; 76,000 compounds, 1.6% hits; calls by dose curve; also: % is scaled to controls: 0 for no effect and ±100 for the full control effect; nearly all actives have a fitted effect of over 60% in size
#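 Compound pre-incubated 30 min at room temperature on GloSensor-loaded HEK293 cells stably carrying hNpr1 and the pGS-40F cGMP biosensor. Stimulation uses hNppA at 0.1 nM final; luminescence is taken at baseline and 20 min post-agonist.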
# FLuc inh-1: inhibitors of firefly (Photinus pyralis) luciferase; P08659; purified P. pyralis luciferase, luminescence, biochemical; Potency, µM (titrated, usually from 115 µM), actives largely listed as inhibitors; 76,000 compounds, 2.5% hits; also: % is scaled to controls: 0 for no effect and ±100 for the full control effect; nearly all actives have a fitted effect of over 65% in size
# Target sequence (P08659 whole entry, looked up): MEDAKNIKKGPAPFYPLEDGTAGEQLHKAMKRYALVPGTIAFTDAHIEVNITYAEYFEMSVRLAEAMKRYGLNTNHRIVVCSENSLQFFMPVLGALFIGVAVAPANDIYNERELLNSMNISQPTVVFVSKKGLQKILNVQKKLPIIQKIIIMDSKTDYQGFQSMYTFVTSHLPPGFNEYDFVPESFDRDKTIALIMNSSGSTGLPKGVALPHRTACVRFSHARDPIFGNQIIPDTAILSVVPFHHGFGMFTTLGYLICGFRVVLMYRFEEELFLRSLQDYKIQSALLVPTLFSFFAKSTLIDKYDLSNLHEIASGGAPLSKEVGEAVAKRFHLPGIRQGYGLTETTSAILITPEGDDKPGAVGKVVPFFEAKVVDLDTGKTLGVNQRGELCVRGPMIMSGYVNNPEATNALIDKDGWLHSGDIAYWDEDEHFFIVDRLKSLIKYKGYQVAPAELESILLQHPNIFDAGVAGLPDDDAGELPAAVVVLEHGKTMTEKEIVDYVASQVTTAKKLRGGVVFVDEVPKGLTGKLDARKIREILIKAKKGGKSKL
#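 Biochemical qHTS: compound (6-point titration) added to 10uM D-luciferin plus 10uM ATP in Tris acetate pH 7.5 buffer with Mg, Tween-20 and BSA, then purified enzyme at 10nM; light output imaged.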
# NIH3T3 tox: kills NIH 3T3 cells. Potency, µM (doses to about 96.7 µM), for the others: top-dose activity change, negative = cytotoxicity, hits mostly inhibitors. 94,000 compounds, 4.3% hits. AID 1345082. NIH 3T3 viability, CellTiter-Glo ATP luminescence, 48-72 h; also: % is scaled to controls: 0 for no effect and ±100 for the full control effect; nearly all actives have a fitted effect of over 55% in size
#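 First NIH 3T3 cells are plated at 400 cells/well; next compound is pinned in; then plates incubate 48 or 72 hr at 37 °C; finally CellTiter-Glo is added and luminescence read after 10 min.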
# GPT2 inh: blocks human glutamate pyruvate transaminase 2; Q8TD30; Recombinant GPT2, coupled pyruvate oxidase/HRP Amplex Red fluorescence; Potency, µM (highest dose often 57.7 µM), for the others: top-dose activity change, negative = inhibition, most hits filed as inhibitors; 100,000 compounds, 0.25% hits; also: % is scaled to controls: 0 for no effect and ±100 for the full control effect; nearly all actives have a fitted effect of over 60% in size
#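 Inhibition is scored from Amplex Red fluorescence generated when pyruvate oxidase and HRP act on pyruvate released by GPT2. Reactions contain 10ng/uL enzyme, 250uM a-KG and 2mM L-alanine and run 30 min at room temperature.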
# FLuc SDR -ATP: stabilizes firefly luciferase without ATP; shares compounds with FLuc inh-1; Purified FLuc-C-HiBiT, Nano-Glo HiBiT luminescence, no ATP; Potency, µM (highest dose often 32.7 µM), for inactives: at the top dose activation (signal gain), usual class: activators; 1,300 compounds, 7.8% hits; AID 1963318; also: nearly all actives have a fitted effect of over 55% in size
# FLuc SDR ATP: binders stabilizing firefly luciferase, plus ATP | 1,300 compounds, 8.7% hits | purified FLuc-C-HiBiT + ATP, HiBiT complementation luminescence | shares compounds with FLuc inh-1 | Potency, µM (highest dose often 32.7 µM), inactives show top-dose activation (gain of signal), hits mostly activators;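 also: signal reports ligand binding via conformational change of the enzyme rather than luciferase catalysis; % of control where 0% means no effect; nearly all actives have a fitted effect of over 55% in size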
# FLuc inh-2: inhibitors of firefly luciferase enzymatic activity | 1,300 compounds, 42% hits | purified FLuc-C-HiBiT enzyme, luciferin luminescence | shares compounds with FLuc inh-1 | Potency, µM (doses to about 32.7 µM), for the others: at the highest dose activity change, negative = inhibition, most hits filed as inhibitors; also: % is scaled to controls: 0 for no effect and ±100 for the full control effect; nearly all actives have a fitted effect of over 70% in size
# The depositor's hits bear a star; i = inactive; ? = inconclusive; / = no result shown; [ ] = another dose, or the depositor's remark. This is a sample that favours compounds with a hit; in the whole collection about 10% have one here. Unless noted, calls follow the shape of the dose curve; as a rule, active = well fitted curve in the direction sought with a large enough effect; inconclusive = small, poorly fitted or top-dose-only effect, or another doubt; inactive = no such curve, though single readings can be large; an effect the other way counts as inactive or inconclusive. Potency is read from the fitted curve at half-maximal effect.
SMILES,HEK293 tox,NPR1 antag,FLuc inh-1,NIH3T3 tox,GPT2 inh,FLuc SDR -ATP,FLuc SDR ATP,FLuc inh-2
O=C(NCCC1CCN(C(=O)Nc2cc(F)cc(F)c2)CC1)c1ccc(F)cc1,?,-22%,14µM*,?,1%,17%,11%,-18%
COCCNC(=O)C1CCN(C(=O)c2nnn3c2COC(c2ccc(C)cc2)C3)CC1 (centres undefined),9%,-2%,5.6µM*,i,i,12%,?,?
O=C(Nc1ccc2oc(-c3ccccc3F)nc2c1)c1ccccc1Cl,/,/,/,/,/,20%,17%,?
CS(=O)(=O)N1CCN(c2ccc3nnc(-c4ccccc4)n3n2)CC1,-2%,/,/,?,/,/,/,/
Cc1ccc(NC(=O)/C=C/c2ccccc2Cl)cc1Cl,/,/,/,/,/,13%,11%,?
O=C(Cc1ccc(F)cc1)NC1CCN(c2ccnc3ccnn23)C1 (centres undefined),?,/,/,?,-11%,/,/,/
CN(C)c1cccc(C(=O)NC2CCN(c3cc(-c4ccc(Cl)cc4)[nH]n3)CC2)c1,?,?,7.1µM*,32µM*,-13%,12%,9.9µM*,6.2µM*
CCOc1ccc(C(=O)Nc2ccc(-c3nc4ccccc4s3)c(C)c2)cc1OCC,/,/,/,/,/,18%,11%,-10%
Cc1ccc(S(=O)(=O)N2CC(c3nc(-c4ccncc4)no3)C2)cc1,?,-22%,i,-18%,-9%,/,/,/
CC(=O)N1CCC2(CC1)CCN(c1ncccc1C#N)CC2CO (centres undefined),-2%,6%,i,-3%,?,/,/,/
Cc1cnn(Cc2cc(C(=O)N3CC[C@@H](n4c(=O)n(C)c5cccnc54)C3)no2)c1,3%,/,/,-9%,0%,/,/,/
CC(C)c1noc(C2Cc3ccccc3N2C(=O)CCn2cnnn2)n1 (centres undefined),6%,-2%,i,3%,i,/,/,/
O=C(c1ccc(C(F)(F)F)cc1)N1CCN(C(=O)c2nc3cccnc3n(Cc3ccccc3)c2=O)CC1,?,/,/,?,i,/,/,/
O=C(Nc1cccc(-c2nc3ccccc3s2)c1)N1CCC(O)C1 (centres undefined),/,/,/,/,/,?,?,8.8µM*
O=C(c1cc(-c2ccccc2O)on1)N1CCCCC1,/,/,/,/,/,24%,16%,?
COc1ccc(-c2noc([C@@H]3C[C@@H](O)CN3Cc3cc4ccccc4o3)n2)cc1,-11%[172 µM],?,5µM*,-9%[174 µM],-3%[88.5 µM],18%[49.3 µM],?,16µM*
Fc1ccc(-c2cn3cc(Cc4ccccc4Cl)sc3n2)cc1,/,/,/,/,/,?,?,0.99µM*
CCc1ccc(NC(=O)c2cc3ccccn3n2)cc1,/,/,/,/,/,?,?,1.8µM*
Cc1cccn2c(=O)c(C(=O)NCCc3ccccc3)cnc12,/,/,/,/,/,?,?,7µM*
CC1CCCN(c2ncnc3c2cnn3-c2ccc(Cl)cc2)C1 (centres undefined),/,/,/,/,/,2.8µM*,0.25µM*,0.12µM*
O=C(Nc1ccccc1)c1nc2c(o1)CCN(Cc1ccccc1)CC2,?,13µM*,1µM*,?,1%[88.5 µM],27%[49.3 µM],?,4.5µM*
Fc1ccc(-c2cc3c(cn2)CN(Cc2ccncc2)CCN3)cc1Cl,56µM*,?,1.8µM*,?,-10%[88.5 µM],25%[49.3 µM],18%[49.3 µM],18µM*
CC(=O)N1CCNc2cc(-c3cccc(N4CCOCC4)c3)ncc2C1,/,/,/,/,/,24%[49.3 µM],17%[49.3 µM],?
COc1ccc(-c2cnc(Nc3ccccc3)c3c2CCO3)cn1,?,?,3.5µM*,?,i,19%[49.3 µM],12%[49.3 µM],?
CC(C)c1ccc(CC(=O)N2CCCc3ncc(C(=O)NCCc4ccccc4)cc32)cc1,?,?,?,?,-2%,/,/,/
SMILES,HEK293 tox,NPR1 antag,FLuc inh-1,NIH3T3 tox,GPT2 inh,FLuc SDR -ATP,FLuc SDR ATP,FLuc inh-2
O=C(NCCc1ccccc1F)c1ccc2nnc(C3CCCC3)n2c1,?,/,/,?,i,/,/,/
C[S+](=O)([O-])c1ccc(-c2ncc3c(n2)OCCN(Cc2ccc(F)cc2F)C3=O)cc1,?,-10%,i,-17%,2%,/,/,/
CC(=O)N1CCNc2cc(-c3ccccc3F)ncc2C1,/,/,/,/,/,15%[65.7 µM],12%[65.7 µM],?
Cc1nn(-c2cccc(Br)c2)c(C)c1[C@@H]1C=C[C@@H](NC(=O)CC(C)(C)CC(=O)O)C1,?,-1%,?,?,-4%,13%,9%,-7%
CC1=C[C@@H](CNC(=O)c2cncnc2)[C@H](C(C)C)C[C@H]1Cc1nnc(-c2ccccc2F)o1,?,-8%,i,?,i,/,/,/
Cc1cn2c(=O)cc(COC(=O)c3ccccc3F)nc2s1,/,/,/,/,/,12%,?,?
O=C(NCCc1ccccc1Cl)c1ccc2c(c1)nc1n2CCCCC1,/,/,/,/,/,3.9µM*,?,1.1µM*
Cc1ccc(S(=O)(=O)N2CCC(CCC(=O)NCc3cccc(F)c3)CC2)cc1,?,/,/,?,3%,/,/,/
COc1ccc(C(=O)N[C@@H]2CCC[C@@H]2C(=O)N2CCN(C(=O)c3ccco3)CC2)cn1,-13%,-1%,i,-5%,5%,/,/,/
COC1C(=O)N(CC2CC2)C12CCN(C(=O)Cc1cccnc1)CC2 (centres undefined),2%,/,/,-4%,3%,/,/,/
O=C(CCc1ccc(CC2CCN(Cc3ccncc3)CC2)cc1)NC1CC1,?,/,/,-28%,-6%,/,/,/
CC[n+]1c(/C=C/N(C)c2ccccc2)n(-c2ccccc2)c2ccc(-c3nc4ccccc4s3)cc21,/,/,/,/,/,9%,7%,?
NC(=O)C1CCCN(c2ncnc3c2cnn3-c2ccccc2)C1 (centres undefined),/,/,/,/,/,?,?,11µM*
COCC(=O)NC1CCN(Cc2cccc(-c3ccccc3OC)c2)CC1,i,/,/,-21%,3%,/,/,/
O=C(NCC(F)(F)F)c1ccc2nc(-c3cccnc3)oc2c1,?,/,/,-26%[138 µM],i,/,/,/
CCc1ccc(NC(=O)N2CCCC(c3noc(COc4ccccc4)n3)C2)cc1 (centres undefined),?,?,1.4µM*,?,i,?,?,2.8µM*
